# Measurements taken from PubChem BioAssay.
# Results filed as inconclusive are left out. The source made the active and inactive calls.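 Rule for the calls, unless noted: active = normalized viability below 100% at a tested concentration; inactive = the rest.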
# How the values were obtained:
# [1] = growth inhibition of DIPG glioma cells, dose response, cell-based, SU-DIPG-XVII, MIPE5.0, CellTiter-Glo, qHTS (AID 1347060; cut-off not given, nearly all actives have AC50 up to about 26 µM;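 note: cells exposed to compound for 48 hours before viability readout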); conditions: SU-DIPG-XVII viability, CellTiter-Glo ATP luminescence
# [2] = growth inhibition of DIPG glioma cells, dose response, cell-based, SU-DIPG-XIII, MIPE4.0, CellTiter-Glo, qHTS (AID 1347061; cut-off not given, nearly all actives have AC50 up to about 37 µM;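 note: cells exposed to compound for 48 hours before readout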); conditions: SU-DIPG-XIII viability, CellTiter-Glo ATP luminescence
# [3] = growth inhibition of DIPG glioma cells, dose response, cell-based, JHH-DIPG-1, MIPE4.0, CellTiter-Glo, qHTS (AID 1347062; cut-off not given, nearly all actives have AC50 up to about 27 µM;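 note: cells exposed to compound for two days before readout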); conditions: JHH-DIPG-1 viability, CellTiter-Glo ATP luminescence
# [4] = growth inhibition of DIPG glioma cells, dose response, cell-based, SU-DIPG-IV, MIPE4.0, CellTiter-Glo, qHTS (AID 1347063; cut-off not given, nearly all actives have AC50 up to about 30 µM;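 note: compound exposure lasted 48 hours before the viability readout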); conditions: SU-DIPG-IV viability, CellTiter-Glo ATP luminescence
# [5] = growth inhibition of DIPG glioma cells, dose response, cell-based, SU-DIPG-XIII, MIPE5.0, CellTiter-Glo, qHTS (AID 1347064; cut-off not given, nearly all actives have AC50 up to about 23 µM;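 note: cells exposed to compound for 48 hours before the viability read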); conditions: SU-DIPG-XIII viability, CellTiter-Glo ATP luminescence
# [6] = viability loss in pontine glioma line – cell-based, SU-DIPG-XXV, MIPE5.0, CellTiter-Glo, qHTS, dose response (AID 1347065; cut-off not given, nearly all actives have AC50 up to about 26 µM;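 note: cells exposed to compound for 48 hours before ATP readout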); conditions: CellTiter-Glo ATP luminescence
# [7] = SU-DIPG-VI glioma cell viability, MIPE4.0 library, CellTiter-Glo luminescence, qHTS (AID 1347066; cut-off not given, nearly all actives have AC50 up to about 30 µM;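 note: cells exposed to compound for 48 hours before readout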); conditions: CellTiter-Glo ATP luminescence
# [8] = JHH-DIPG-1 glioma cell viability, MIPE5.0 library, CellTiter-Glo luminescence, qHTS (AID 1347067; cut-off not given, nearly all actives have AC50 up to about 26 µM;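 note: cells exposed to compound for 48 hours before readout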); conditions: JHH-DIPG-1 glioma viability, CellTiter-Glo ATP luminescence
# [9] = SU-DIPG-XXV glioma cell viability, MIPE5.0 library, qHTS (AID 1347068; cut-off not given, nearly all actives have IC50 up to about 30 µM;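 note: cells exposed to compound for 48 hours before viability readout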)
# [10] = sensitizers of A549 cells to miR-34 induction, primary screen, imaging, A549 dox-inducible miR-34, nuclei and caspase counts (AID 1347080;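 active = compounds whose cell count with miR-34 switched on is under 0.7 times the count with it off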); conditions: A549 miR-34 inducible, Hoechst nuclei count, 48 h
# [11] = modifiers of HSF1 nuclear foci, imaging, Selleck Cancer Library (AID 1347162; in the data active = plate-normalised HSF1 focus index below about 0.46); conditions: human cells, at 10 µM; SSMD: measured here: HSF1 foci SSMD mean; cell count: measured here: cell number; plate-normalised HSF1 focus index: stronger effect = lower value
# [12] = survival rescue of mitochondrial mutant cells in low glucose, primary screen, MELAS cybrids, Rieske KO mouse fibroblasts, CellTiter-Glo (AID 1508586;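 active = mean z-score across replicates of 1.96 or higher in either the MELAS or the Rieske mutant cell line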;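 note: z relative to plate mean and SD of compound and empty wells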)
# [13] = ovarian cancer cell viability with rucaparib, profiling panel, oncology-focused library, rucaparib conditional (AID 1508598); conditions: patient-derived ovarian cancer cells, CellTiter-Glo viability, 144 h, stronger effect = lower value
# [14] = LFS_MB_P medulloblastoma growth inhibition, cell-based, chromothripsis tumors, cisplatin or BGB combos (AID 1671449; in the data active = inhibition above about 80%;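 note: cells exposed for 96 hours; 0% = vehicle DMSO and 100% = killing by high DMSO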); conditions: LFS_MB_P medulloblastoma cells
# [15] = HDN33 neuroblastoma growth inhibition, cell-based, chromothripsis tumors, cisplatin or BGB combos (AID 1671450; in the data active = inhibition above about 80%;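 note: cells exposed to compound for four days; 0% = vehicle DMSO and 100% = cell killing by high DMSO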); conditions: HDN33 neuroblastoma cells, stronger effect = higher value
# [16] = ICB984 medulloblastoma cell growth inhibition, synergistic combos for chromothripsis tumors, cisplatin or BGB combos (AID 1671451; call rule not given here;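 note: cells exposed for 96 hours before readout; 0% = vehicle DMSO and 100% = killing by high DMSO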); conditions: ICB984 medulloblastoma cells, drug combinations, stronger effect = higher value
# [17] = HTB85 osteosarcoma cell growth inhibition, synergistic combos for chromothripsis tumors, BGB or cisplatin IC20 combos (AID 1671453; in the data active = inhibition above about 80%;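 note: cells exposed for 96 hours before readout; 0% = vehicle DMSO and 100% = high DMSO killing control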); conditions: HTB85 osteosarcoma cells, drug combinations, stronger effect = higher value
# [18] = MDA-MB-436 breast carcinoma cell growth inhibition, synergistic combos for chromothripsis tumors, BGB or cisplatin combos (AID 1671458; call rule not given here;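 note: cells exposed for 96 hours; 0% = vehicle DMSO and 100% = killing by high DMSO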); conditions: MDA-MB-436 breast carcinoma growth inhibition, drug combinations, stronger effect = higher value
# [19] = growth inhibition of BT084 medulloblastoma cells, cell-based, ICGC_MB145, cisplatin and BGB IC40 combos (AID 1671461; in the data active = inhibition above about 80%;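 note: cells exposed to drugs for 96 hours; 0% = vehicle DMSO and 100% = high DMSO full killing control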); conditions: drug combinations, stronger effect = higher value
# [20] = growth inhibition of RCMB18 medulloblastoma cells, cell-based, cisplatin and BGB IC40 combos (AID 1671462; in the data active = inhibition above about 80%;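 note: cells exposed to compound for four days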); conditions: stronger effect = higher value
# [21] = stronger effect = lower value, cell number ratio, induced over uninduced
# [22] = measured here: relative caspase fold change +Dox/-Dox
# [23] = measured here: total cells with miR-34 induction, stronger effect = lower value
# [24] = measured here: total cells without miR-34 induction
# [25] = MELAS cybrid survival, CellTiter-Glo 48 h, stronger effect = higher value
# [26] = Rieske KO mouse fibroblast survival, CellTiter-Glo 72 h
smiles,measurement,setting,value
Nc1ccc(-c2ccc3ncc4ccc(=O)n(-c5cccc(C(F)(F)F)c5)c4c3c2)cn1,AC50,[1],0.0934 µM (active)
same,AC50,[2],0.132 µM (active)
same,AC50,[3],0.0743 µM (active)
same,AC50,[4],0.0332 µM (active)
same,AC50,[5],0.0235 µM (active)
same,AC50,[6],0.0209 µM (active)
same,AC50,[7],0.187 µM (active)
same,AC50,[8],0.166 µM (active)
same,IC50,[9],0.235 µM (active)
same,fold change,[10]; [21],1 (inactive)
same,fold change,[10]; [22],1.14
same,cell count,[10]; [23],1420
same,cell count,[10]; [24],1410
same,SSMD,[11],2.81
same,cell count,[11],6780
same,plate-normalised HSF1 focus index,[11],1.15 (inactive)
same,z-score,[12]; [25],3.27 (active)
same,z-score,[12]; [26],-0.678
same,viability,"[13]; at 0.000305 µM, OCI-C5x cells, with rucaparib 10 µM, 100% = cells with rucaparib alone",117% (inactive)
same,viability,"[13]; at 0.000305 µM, OCI-C5x cells, without rucaparib",112% (inactive)
same,viability,"[13]; at 0.000305 µM, OCI-P5x cells, with rucaparib 20 µM, 100% = cells with rucaparib alone",87.4% (active)
same,viability,"[13]; at 0.000305 µM, OCI-P5x cells, without rucaparib",87.8% (active)
same,viability,"[13]; at 0.00122 µM, OCI-C5x cells, with rucaparib 10 µM, 100% = cells with rucaparib alone",107% (inactive)
same,viability,"[13]; at 0.00122 µM, OCI-C5x cells, without rucaparib",119% (inactive)
same,viability,"[13]; at 0.00122 µM, OCI-P5x cells, with rucaparib 20 µM, 100% = cells with rucaparib alone",89.2% (active)
same,viability,"[13]; at 0.00122 µM, OCI-P5x cells, without rucaparib",90.5% (active)
same,viability,"[13]; at 0.00488 µM, OCI-C5x cells, with rucaparib 10 µM, 100% = cells with rucaparib alone",118% (inactive)
same,viability,"[13]; at 0.00488 µM, OCI-C5x cells, without rucaparib",83.6% (active)
same,viability,"[13]; at 0.00488 µM, OCI-P5x cells, with rucaparib 20 µM, 100% = cells with rucaparib alone",79.7% (active)
same,viability,"[13]; at 0.00488 µM, OCI-P5x cells, without rucaparib",60.8% (active)
same,viability,"[13]; at 0.0195 µM, OCI-C5x cells, with rucaparib 10 µM, 100% = cells with rucaparib alone",113% (inactive)
same,viability,"[13]; at 0.0195 µM, OCI-C5x cells, without rucaparib",72% (active)
same,viability,"[13]; at 0.0195 µM, OCI-P5x cells, with rucaparib 20 µM, 100% = cells with rucaparib alone",70.7% (active)
same,viability,"[13]; at 0.0195 µM, OCI-P5x cells, without rucaparib",49.8% (active)
same,viability,"[13]; at 0.0781 µM, OCI-C5x cells, with rucaparib 10 µM, 100% = cells with rucaparib alone",109% (inactive)
same,viability,"[13]; at 0.0781 µM, OCI-C5x cells, without rucaparib",92.2% (active)
same,viability,"[13]; at 0.0781 µM, OCI-P5x cells, with rucaparib 20 µM, 100% = cells with rucaparib alone",77.9% (active)
same,viability,"[13]; at 0.0781 µM, OCI-P5x cells, without rucaparib",63.5% (active)
same,viability,"[13]; at 0.313 µM, OCI-C5x cells, with rucaparib 10 µM, 100% = cells with rucaparib alone",109% (inactive)
same,viability,"[13]; at 0.313 µM, OCI-C5x cells, without rucaparib",89.4% (active)
same,viability,"[13]; at 0.313 µM, OCI-P5x cells, with rucaparib 20 µM, 100% = cells with rucaparib alone",73.5% (active)
same,viability,"[13]; at 0.313 µM, OCI-P5x cells, without rucaparib",65.9% (active)
same,viability,"[13]; at 1.25 µM, OCI-C5x cells, with rucaparib 10 µM, 100% = cells with rucaparib alone",62.2% (active)
same,viability,"[13]; at 1.25 µM, OCI-C5x cells, without rucaparib",70.5% (active)
same,viability,"[13]; at 1.25 µM, OCI-P5x cells, with rucaparib 20 µM, 100% = cells with rucaparib alone",67.9% (active)
same,viability,"[13]; at 1.25 µM, OCI-P5x cells, without rucaparib",54.1% (active)
same,viability,"[13]; at 5 µM, OCI-C5x cells, with rucaparib 10 µM, 100% = cells with rucaparib alone",33.1% (active)
same,viability,"[13]; at 5 µM, OCI-C5x cells, without rucaparib",29.5% (active)
same,viability,"[13]; at 5 µM, OCI-P5x cells, with rucaparib 20 µM, 100% = cells with rucaparib alone",10.8% (active)
same,viability,"[13]; at 5 µM, OCI-P5x cells, without rucaparib",14.6% (active)
same,inhibition,"[14]; at 0.5 µM, stronger effect = higher value",5.33% (inactive)
same,inhibition,"[14]; measured here: combination with BGB IC20, at 0.005 µM",-20%
same,inhibition,"[14]; measured here: combination with BGB IC40, at 0.005 µM",59.9%
same,inhibition,"[14]; measured here: combination with BGB IC40, at 0.05 µM",-36.1%
same,inhibition,"[14]; measured here: combination with cisplatin, at 0.5 µM, stronger effect = higher value",3.19%
same,inhibition,"[14]; measured here: combination with cisplatin, at 5 µM, stronger effect = higher value",92.6%
same,inhibition,"[15]; BGB combo, at 5 µM",89.3%
same,inhibition,[15]; at 0.5 µM,32.1% (inactive)
same,inhibition,"[15]; cisplatin combo, at 5 µM",93.5%
same,inhibition,"[15]; measured here: with BGB IC20 combination, at 0.5 µM",14.7%
same,inhibition,"[15]; measured here: with cisplatin IC20 combination, at 0.5 µM",43.5%
same,inhibition,"[15]; single agent, at 5 µM",91.8%
same,inhibition,"[16]; BGB IC20 combo, at 0.005 µM",18.5%
same,inhibition,"[16]; BGB IC40 combo, at 0.005 µM",13.6%
same,inhibition,"[16]; BGB IC40 combo, at 0.05 µM",80.5%
same,inhibition,[16]; at 0.5 µM,-14.5% (inactive)
same,inhibition,"[16]; cisplatin combo, at 0.05 µM",79.9%
same,inhibition,"[16]; cisplatin combo, at 0.5 µM",-13.5%
same,inhibition,"[16]; cisplatin combo, at 5 µM",-13.1%
same,inhibition,"[16]; measured here: 5 uM single agent, at 5 µM",-7.65%
same,inhibition,[17]; at 0.5 µM,27.1% (inactive)
same,inhibition,"[17]; measured here: with BGB IC20, at 0.5 µM",35.5%
same,inhibition,"[17]; measured here: with BGB IC20, at 5 µM",78%
same,inhibition,"[17]; measured here: with cisplatin IC20, at 0.5 µM",16.8%
same,inhibition,"[17]; measured here: with cisplatin IC20, at 5 µM",94.9%
same,inhibition,"[17]; single agent, at 5 µM",79.3%
same,inhibition,[18]; at 0.5 µM,12% (inactive)
same,inhibition,"[18]; measured here: BGB combination, at 0.5 µM",0.276%
same,inhibition,"[18]; measured here: BGB combination, at 5 µM",32.6%
same,inhibition,"[18]; measured here: cisplatin combination, at 0.5 µM",-4.07%
same,inhibition,"[18]; measured here: cisplatin combination, at 5 µM",57.7%
same,inhibition,[19]; at 0.5 µM,21.2% (inactive)
same,inhibition,"[19]; cisplatin combination, at 0.5 µM",28.2%
same,inhibition,"[19]; cisplatin combination, at 5 µM",33.5%
same,inhibition,"[19]; measured here: BGB IC40 combination 0.05 uM, at 0.05 µM",-29.9%
same,inhibition,"[19]; single agent, at 5 µM",41.3%
same,inhibition,[20]; at 0.5 µM,16.5% (inactive)
same,inhibition,"[20]; cisplatin combo, at 5 µM",59.1%
same,inhibition,"[20]; measured here: BGB IC40 combination, at 0.05 µM",-1.59%
same,inhibition,"[20]; measured here: combination with cisplatin, at 0.5 µM",23.5%
same,inhibition,"[20]; single agent, at 5 µM",62.1%
C=CC(=O)Nc1cccc(Oc2nc(Nc3ccc(N4CCN(C)CC4)cc3)ncc2Cl)c1,AC50,[1],0.468 µM (active)
same,AC50,[2],13.2 µM (active)
same,AC50,[3],1.66 µM (active)
same,AC50,[4],2.09 µM (active)
same,AC50,[5],1.32 µM (active)
same,AC50,[6],0.372 µM (active)
same,AC50,[7],18.7 µM (active)
same,AC50,[8],1.18 µM (active)
same,IC50,[9],0.525 µM (active)
same,fold change,[10]; [21],0.981 (inactive)
same,fold change,[10]; [22],0.779
same,cell count,[10]; [23],1580
same,cell count,[10]; [24],1610
same,z-score,[12]; [25],1.07 (inactive)
same,z-score,[12]; [26],0.326
